Test [1] can be described thus: NCI Yeast Anticancer Drug Screen. Data for the rad50 strain (AID 155).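 Further: 0% = growth of vehicle-only cultures of the same strain.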 To be noted: S. cerevisiae rad50 strain growth inhibition, active compounds read high. In short, it runs like this: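 A DNA repair-deficient yeast mutant serves as the test organism; compound-induced growth inhibition is calculated against vehicle-treated cells.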
Test [2] can be described thus: NCI Yeast Anticancer Drug Screen. Data for the mec2-1 strain (AID 157). The following applies: S. cerevisiae mec2-1 strain, active compounds read high. In short, it runs like this: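 Each compound was tested on mec2-1 yeast, a strain altered in DNA damage repair or cell cycle control. Growth inhibition is reported relative to vehicle.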
The nature of test [3]: NCI Yeast Anticancer Drug Screen. Data for the sgs1 mgt1 strain (AID 161).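 Further: 0% = growth of cultures given vehicle only.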 To be noted: S. cerevisiae sgs1 mgt1 strain, active compounds read high. In short, it runs like this:
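Mutant yeast exposed to compound; growth scored against vehicle-only wells.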

A short description of test [4]: NCI Yeast Anticancer Drug Screen. Data for the cln2 rad14 strain (AID 165).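 Further: 0% = growth equal to vehicle treated cultures.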 The following applies: S. cerevisiae cln2 rad14 strain, active compounds read high. In short, it runs like this: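 Test compounds were added to cln2 rad14 yeast cultures; inhibition of growth was then determined by comparison with vehicle treatment.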
Test [5] in a line: NCI Yeast Anticancer Drug Screen. Data for the bub3 strain (AID 167). To be noted: S. cerevisiae bub3 mutant strain, active compounds read high. In short, it runs like this:
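Inhibition values come from growth of compound-treated mutant yeast normalised to vehicle-treated controls.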

Test [6] in a line: NCI Yeast Anticancer Drug Screen. Data for the mlh1 rad18 strain (AID 175). To be noted: S. cerevisiae mlh1 rad18 strain growth inhibition, active compounds read high. An outline of the steps:
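Inhibition values reflect reduced growth of mutant yeast versus vehicle-treated controls following compound exposure; the mutations affect DNA damage repair.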

[7] abbreviates: at 5.0 µM (retest, dose inferred, filed as 0.5).
The mark [8] stands for this setting: at 50.0 µM (retest, dose inferred, filed as 5.0).

Molecules are shown by their SMILES. Compounds without any hit were thinned out: in the full panel of roughly 79,000, 15% have a hit. Unmarked numbers belong to inactive results. Activity calls are given as the source filed them. No stated cut-off is given here; in the data, active means growth inhibition above about 70%; inactive means the rest.

Regarding `O=C(O)c1ccccc1/C=C1\Cc2ccc3c(c2C1=O)CCCC3`, the growth inhibition in test [1] (setting [7]) was 18%; in test [1] (setting [8]) it was 18%; in test [1] (at 50.0 µM), 81.6% (active); in test [2] (setting [7]), 6%; in test [2] (setting [8]), 6%; in test [2] (at 50.0 µM) it was 83.1% (active). The growth inhibition in test [3] (setting [7]) is 6%; in test [3] (setting [8]), 6%; in test [3] (at 50.0 µM), 81.3% (active); in test [4] (setting [7]) it was -4%; in test [4] (setting [8]), -4%; in test [4] (at 50.0 µM), 85.5% (active). The growth inhibition is -5% in test [5] (setting [7]); -5% in test [5] (setting [8]); 81.5% (active) in test [5] (at 50.0 µM); 12% in test [6] (setting [7]); 12% in test [6] (setting [8]); 79.9% (active) in test [6] (at 50.0 µM).

With `CCOC(=O)C(Cc1ccc(O)c(C=O)c1)NC(C)=O` (stereo unspecified), the growth inhibition in test [1] (setting [7]) is -13%; in test [1] (setting [8]), 7%; in test [1] (at 50.0 µM) it was -19.7%; in test [2] (setting [7]) it was -9%; in test [2] (setting [8]), 20%; in test [2] (at 50.0 µM), -7.45%. The growth inhibition in test [3] (setting [7]) was -22%; in test [3] (setting [8]), 2%; in test [3] (at 50.0 µM), 0.3%; in test [4] (setting [7]), 3%; in test [4] (setting [8]) it was 39%; in test [4] (at 50.0 µM) it was -8.75%. Further, the growth inhibition in test [5] (setting [7]) was -1%; in test [5] (setting [8]) it was 3%; in test [5] (at 50.0 µM), 0.05%; in test [6] (setting [7]), -7%; in test [6] (setting [8]) it was -10%; in test [6] (at 50.0 µM), -1.55%.

With `COc1ccc2nc3cc([N+](=O)[O-])ccc3c(NCCO)c2c1`, the growth inhibition in test [1] (setting [7]) was -24%; in test [1] (setting [8]) it was 77% (active); in test [1] (at 50.0 µM), 58.5%; in test [2] (setting [7]) it was -9%; in test [2] (setting [8]), 66%; in test [2] (at 50.0 µM), 47.8%. Also, the growth inhibition in test [3] (setting [7]) was -26%; in test [3] (setting [8]), 80% (active); in test [3] (at 50.0 µM), 44.6%; in test [4] (setting [7]) it was -6%; in test [4] (setting [8]), 89% (active); in test [4] (at 50.0 µM), 75.1% (active). Moreover, the growth inhibition is -18% in test [5] (setting [7]); 30% in test [5] (setting [8]); 49% in test [5] (at 50.0 µM); 4% in test [6] (setting [7]); 82% (active) in test [6] (setting [8]); 49.9% in test [6] (at 50.0 µM).

For the molecule `COc1cccc2c1C(=O)c1c(O)c3c(c(O)c1C2=O)C[C@@](O)(C(C)=O)C[C@@H]3OC1CC(N(CCO)Cc2ccccc2)C(O)C(C)O1` (stereo partly specified), the growth inhibition in test [1] (setting [7]) is 97% (active); in test [1] (setting [8]) it was 99% (active); in test [1] (at 50.0 µM) it was 91.2% (active); in test [2] (setting [7]), 99% (active); in test [2] (setting [8]), 100% (active); in test [2] (at 50.0 µM) it was 91.3% (active). The growth inhibition in test [3] (setting [7]) was 95% (active); in test [3] (setting [8]) it was 99% (active); in test [3] (at 50.0 µM), 91.5% (active); in test [4] (setting [7]), 90% (active); in test [4] (setting [8]), 97% (active); in test [4] (at 50.0 µM) it was 90.8% (active). Further, the growth inhibition is 98% (active) in test [5] (setting [7]); 99% (active) in test [5] (setting [8]); 89.4% (active) in test [5] (at 50.0 µM); 95% (active) in test [6] (setting [7]); 99% (active) in test [6] (setting [8]); 90.8% (active) in test [6] (at 50.0 µM).

For the molecule `COc1ccccc1C(=O)c1c(C(=O)O)ccc2ccccc12`, the growth inhibition was -2% in test [1] (setting [7]); -17% in test [1] (setting [8]); 3.8% in test [1] (at 50.0 µM); -6% in test [2] (setting [7]); -28% in test [2] (setting [8]); 6.9% in test [2] (at 50.0 µM). In addition, the growth inhibition in test [3] (setting [7]) was -3%; in test [3] (setting [8]), -25%; in test [3] (at 50.0 µM), 7.75%; in test [4] (setting [7]), -17%; in test [4] (setting [8]) it was -3%; in test [4] (at 50.0 µM), 27.6%. For the same molecule, the growth inhibition in test [5] (setting [7]) is -10%; in test [5] (setting [8]) it was -5%; in test [5] (at 50.0 µM), 13.7%; in test [6] (setting [7]), -4%; in test [6] (setting [8]), -1%; in test [6] (at 50.0 µM), 48.6%.

Regarding `Clc1ccc(SCCN2CCN(CCSc3ccc(Cl)cc3)CC2)cc1`, the growth inhibition in test [1] (setting [7]) was 76% (active); in test [1] (setting [8]), 98% (active); in test [1] (at 50.0 µM), 83.2% (active); in test [2] (setting [7]), 79% (active); in test [2] (setting [8]), 99% (active); in test [2] (at 50.0 µM), 77.9% (active). In addition, the growth inhibition in test [3] (setting [7]) is 92% (active); in test [3] (setting [8]), 99% (active); in test [3] (at 50.0 µM), 94.2% (active); in test [4] (setting [7]), 54%; in test [4] (setting [8]), 98% (active); in test [4] (at 50.0 µM), 86.9% (active). The growth inhibition in test [5] (setting [7]) was 85% (active); in test [5] (setting [8]), 99% (active); in test [5] (at 50.0 µM) it was 92.1% (active); in test [6] (setting [7]), 88% (active); in test [6] (setting [8]) it was 99% (active); in test [6] (at 50.0 µM), 96.6% (active).

Regarding `COc1cc(OC(C)C)cc2c1C(=O)C(C(O)(O)C(F)(F)F)=CC2=O`, the growth inhibition in test [1] (setting [7]) is 0%; in test [1] (setting [8]) it was 84% (active); in test [1] (at 50.0 µM), 72.4% (active); in test [2] (setting [7]), 11%; in test [2] (setting [8]) it was 81% (active); in test [2] (at 50.0 µM), 85.5% (active). Besides, the growth inhibition in test [3] (setting [7]) is 2%; in test [3] (setting [8]), 78% (active); in test [3] (at 50.0 µM), 47.7%; in test [4] (setting [7]), 5%; in test [4] (setting [8]), 85% (active); in test [4] (at 50.0 µM), 81.2% (active). Moreover, the growth inhibition was 6% in test [5] (setting [7]); 88% (active) in test [5] (setting [8]); 82.9% (active) in test [5] (at 50.0 µM); -8% in test [6] (setting [7]); 77% (active) in test [6] (setting [8]); 92.8% (active) in test [6] (at 50.0 µM).

These data come from PubChem BioAssay (NCI).
